Measurements published in PubChem BioAssay AID485313 (National Center for Advancing Translational Sciences (NCATS), 2010).
In all, about 320,000 compounds went through this assay and about 7,600 (2.4%) were called active. Roughly 3% stayed inconclusive and do not appear here. The call rests on the fitted dose curve; in most records, active means well fitted activation curve with a large enough effect; inconclusive means small, poorly fitted or top-dose-only effect; inactive means no such curve, though single readings can be large or run the other way. Shown is part of a subset that was picked to be rich in actives. Entries that show only a call come without a potency.

Test: qHTS Assay for NPC1 Promoter Activators; further: nearly all actives have a fitted effect of over 60% in size;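 on activation: reporter is driven by a mutant NPC1 promoter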
Conditions: Huh7 NPC1 promoter luciferase reporter, 24 h; series mostly up to 9.22 µM
Summary of the method: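 Cells: Huh7 expressing luciferase under the NPC1 promoter, 1500/well. Seeded 2 h, compound added, incubated 24 h at 37 °C. Luciferase reagent, 10 min ambient, then luminescence.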
Potency means the concentration at half of the fitted maximal effect.

SMILES | Potency
CCc1ccc(N(CC(=O)NCc2cccnc2)S(=O)(=O)c2ccccc2)cc1 | 2820 nM (active)
COC(=O)[C@]1(C)CCC[C@@]2(C)C3CC[C@]4(OC(C)=O)C[C@@]3(CCC21)CC4=NO (stereo partly specified) | inactive
CN(C)CCn1c(=S)[nH]c2ccc(Cl)cc2c1=O | inactive
CC(=O)NC(c1cccs1)c1cc(Br)c2cccnc2c1O (stereo unspecified) | inactive
CCOc1ccc(NC(=O)COC(=O)C2CCC(=O)N2)c([N+](=O)[O-])c1 (stereo unspecified) | inactive
O=C(Nc1ccc2c(c1)OCO2)C1CC1(Cl)Cl (stereo unspecified) | inactive
CCc1ccc(CN(C)C(C)C(=O)Nc2ccc(S(=O)(=O)N3CCCC3)cc2)cc1 (stereo unspecified) | inactive
COc1ccc(Cc2nnc(N/N=C/c3ccccc3O)[nH]c2=O)cc1OC | inactive
Nc1cccc(CCc2nc3ccccc3[nH]2)c1 | inactive
CC(C)(C)OC(=O)Nc1ccc([C@@H](NC(=O)OC(C)(C)C)C(=O)OC(C)(C)C)cc1 | inactive
CCCn1nc(C(=O)OCc2nc(N)nc(Nc3ccccc3C)n2)c2ccccc2c1=O | inactive
CC(=O)CCC(=O)c1ccc2ccccc2c1 | inactive
O=C(COC(=O)c1ccncc1)c1ccccc1 | inactive
Fc1ccc2nc(N3CCCCC3)sc2c1 | 3550 nM (active)
COc1ccccc1C1=CC(=O)C[C@H](c2ccc(F)cc2)C1 | inactive
C/C(=N/NC(=O)C1COc2ccccc2O1)c1ccco1 (stereo unspecified) | inactive
CC(=O)c1c(C)[nH]c(C(=O)COc2ccc3c(C)cc(=O)oc3c2)c1C | inactive
O=C(CN1C(=O)CCS(=O)(=O)c2ccccc21)NCc1ccc(F)cc1 | inactive
Cc1cc(C)nc(Nc2n[nH]c(-c3ccccc3N)n2)n1 | 447 nM (active)
CN(C(=O)c1ccccn1)c1nnc(-c2ccccn2)s1 | 2510 nM (active)
O=C(O)c1ccc(N/N=C/c2cn(-c3ccccc3)nc2-c2cccs2)cc1 | 1260 nM (active)
OCC[C@H]1C[C@H](O)[C@@H](O)[C@]2(Cc3ccccc3CO2)O1 | inactive

SMILES | Potency
O=C(Nc1cccc(F)c1)NC1CCCc2ccccc21 (stereo unspecified) | inactive
Cc1cccc(-n2ncc3c(N4CCc5ccccc54)ncnc32)c1 | 1580 nM (active)
C/C(=N\Nc1ccc(S(N)(=O)=O)cc1[N+](=O)[O-])c1cccs1 | inactive
Cc1ccc(OC(=O)c2c(C)nn(-c3ccccc3)c2C)cc1 | 2820 nM (active)
COc1ccc(OC)c(S(=O)(=O)Nc2c(C)nn(C)c2C)c1 | inactive
O=[N+]([O-])c1ccc2oc(-c3cccc(O)c3)nc2c1 | inactive
O=C(Nc1ccc(C(=O)N2CCCCC2)cc1)c1cccc([N+](=O)[O-])c1 | inactive
O=C(/C=C/c1ccc2c(c1)OCO2)NCc1ccc(F)cc1 | inactive
CC(OC(=O)CN1C(=O)c2ccccc2C1=O)C(=O)c1ccccc1 (stereo unspecified) | inactive
O=C(Nc1ccn(Cc2ccccc2)n1)c1cccc(F)c1 | 3980 nM (active)
Nc1ncc(-c2cc3ccccc3oc2=O)s1 | 2510 nM (active)
Cc1cccc(C(=O)NCC(=O)OCC(=O)N(C)CC(=O)Nc2ccccc2Cl)c1 | inactive
COC(=O)Cc1ccc(OCC(=O)NC2CCCC2)cc1 | inactive
CC(=O)c1ccc(N2CCN(C(=O)c3ccc(Cl)c(S(=O)(=O)NC4CC4)c3)CC2)c(F)c1 | inactive
COc1ccccc1N1CCN(CC(=O)Nc2ccnn2C2CCCC2)CC1 | inactive
Cc1ccccc1NC(=O)Cc1nc(COC(=O)c2cccnc2Cl)cs1 | inactive
Cc1ccc(S(=O)(=O)NCC(=O)Nc2ccc3c(c2)OCCO3)cc1 | inactive
CC(=O)Nc1cccc(-c2nc3ccccc3s2)c1C | inactive
CCC(C)NC(=O)CCCc1ccccc1 (stereo unspecified) | inactive
Cc1cccc(NC(=O)c2cccc(C(=O)Nc3cccc(C)c3C)n2)c1C | inactive
O=C(COC(=O)c1c(Cl)cccc1Cl)Nc1cccc(S(=O)(=O)NC2=NCCCCC2)c1 | inactive
Cc1csc(NC(=O)C2CCN(S(=O)(=O)c3ccccc3)CC2)n1 | inactive

SMILES | Potency
COc1ccc(CS(=O)/C(Cl)=C(/Cl)C(=O)Nc2ccc(OC)nc2)cc1 (stereo unspecified) | inactive
COc1ccc(C(=O)COC(=O)c2ccc([N+](=O)[O-])s2)cc1OC | inactive
COCc1c(C(=O)OCC(=O)Nc2ccc(OC(F)F)cc2)oc2ccccc12 | inactive
CCCc1nc2ccccc2c(=O)n1NC(=O)c1c(O)c2ccccc2[nH]c1=O | inactive
Cc1ccc(/C=N/NC(=O)c2cc3ccccc3cc2O)o1 | inactive
CCOC(=O)c1ccccc1NC(=O)COC(=O)C(Cc1c[nH]c2ccccc12)NC(C)=O (stereo unspecified) | inactive
COc1ccc(C2Nc3ccccc3C(=O)N2c2ccc(Cl)cc2)cc1Cn1cc([N+](=O)[O-])cn1 (stereo unspecified) | 3980 nM (active)
O=C(COC(=O)CNC(=O)C1CCCCC1)Nc1cccc(F)c1 | inactive
COc1ccc(-c2noc(-c3ccc(C)cc3)n2)cc1 | 2000 nM (active)
Cc1ccc(OCCCC(=O)Nc2ccc3c(c2)OCCO3)cc1 | inactive
Nc1[nH][nH]c(=O)c1N=Nc1ccc2c(c1)OCO2 | 2820 nM (active)
O=S(=O)(NCCCCCCNS(=O)(=O)c1c(F)cccc1F)c1ccc2c(c1)OCCO2 | inactive
O=C(c1cnn2ccccc12)N1CCc2ccccc21 | 3160 nM (active)
C/C(=N\NS(=O)(=O)c1ccc(Br)cc1)c1cccs1 | inactive
COc1ccc(C(=O)O/N=C(\N)c2ccccn2)cc1[N+](=O)[O-] | 2510 nM (active)
CCC(=O)Nc1ccc(C(=O)NNC(=O)c2ccc(Cl)cc2)cc1 | inactive
O=C(CCS(=O)(=O)Cc1ccccc1)Nc1ccc2c(c1)OCCO2 | inactive
Cc1nonc1C1CCCN1C(=O)c1cc(COc2cccc(C(F)(F)F)c2)on1 (stereo unspecified) | inactive
O=c1c2cc(-c3ccccc3)sc2nc2n1N=C(c1cccs1)CS2 | 3160 nM (active)
CN(CC(=O)NCc1ccc2c(c1)OCO2)CC(=O)Nc1ccc(F)c(F)c1F | inactive
NC(=O)NCCCC(=O)O | inactive
CCn1nc(C(=O)Nc2ccc(N3CCOCC3)cc2)c2ccccc2c1=O | inactive

SMILES | Potency
CCC(=O)c1cn(CCOc2ccccc2OC)c2ccccc12 | inactive
Nc1nnc(SCC(=O)NCC(=O)Nc2ccc(F)c(F)c2F)s1 | inactive
CSCCNC(=O)c1ccc2nc(Cc3ccccc3F)oc2c1 | 2510 nM (active)
CC(NC(=O)c1ccc(S(=O)(=O)Nc2ccccc2)cc1)c1ccc(S(N)(=O)=O)cc1 (stereo unspecified) | inactive
CCN1/C(=C/C(=S)Nc2ccccc2)Sc2ccccc21 | 3980 nM (active)
CC(C(=O)N1CCc2ccccc21)N(C)CC(=O)Nc1ccc(F)cc1 (stereo unspecified) | inactive
Cc1nonc1NC(=O)CSc1nc2ccccc2cc1C#N | inactive
CCCCn1c(N)c(N(CCC(C)C)C(=O)COC(=O)c2cccnc2OCC)c(=O)[nH]c1=O | inactive
CC1CCCCC12NC(=O)N(CC(=O)OCC(=O)NCc1ccc(F)cc1)C2=O (stereo unspecified) | inactive
O=S(=O)(c1ccc(Br)cc1)n1ccc2ccccc21 | inactive
C(=N\n1cnnc1)/c1cccnc1 | inactive
O=C(O)c1cccc(S(=O)(=O)N2CC=C(c3ccccc3)CC2)c1 | inactive
CCCc1cc(C(=O)Nc2ccc(Cl)cn2)cs1 | 501 nM (active)
CC(NC(=O)CSc1nc2c(cc1C#N)CN(C)CC2)c1ccccc1 (stereo unspecified) | inactive
CC(=O)c1ccc(NC(=O)c2cc(-c3cccs3)on2)cc1 | inactive
COCCCNC(=O)COc1cc(C)c(Cl)c(C)c1 | inactive
Cc1ccc(Nc2nc(N3CCOCC3)nc(N3CCOCC3)n2)cc1Cl | inactive
Nc1ncnc2c1c(I)cn2[C@@H]1C[C@H](N)[C@@H](O)[C@H]1O | inactive
O=C(NC1CCCCC1)c1ccc(-c2ccc(Cl)cc2)o1 | 3160 nM (active)
COc1ccc(Cc2nc3ccc(C(=O)NCC4CCOCC4)cc3o2)cc1OC | inactive
CCN(CC(=O)NCc1cccs1)C(=O)/C=C/c1ccc(C)cc1 | inactive
COc1cc2c(cc1OC)CN(C(C)C(=O)Nc1cccc(S(=O)(=O)N3CCOCC3)c1)CC2 (stereo unspecified) | inactive

SMILES | Potency
CN(CC(=O)NCC(c1ccccc1)N1CCCC1)S(=O)(=O)c1ccc(Cl)cc1 (stereo unspecified) | inactive
CC(=O)Nc1ccc(NC(=O)CCN2C(=O)C3CC=CCC3C2=O)cc1 (stereo unspecified) | inactive
CCOC(=O)c1c(C)[nH]c(C(=O)OCC(=O)c2ccc(OC)cc2OC)c1C | inactive
CCCCC(CC)C(=O)Nc1ccc(Cl)cn1 (stereo unspecified) | inactive
COc1cc(C(C)=O)ccc1OC(C)C(=O)Nc1ccc(S(=O)(=O)N2CCCC2)cc1 (stereo unspecified) | inactive
O=S(=O)(c1ccccc1)N(Cc1cccc(F)c1)c1ccccc1 | inactive
S=C(NNC(=S)NC1CC2C=CC1C2)NC1CC2C=CC1C2 (stereo unspecified) | inactive
Cc1ccc(-c2noc(CSc3nnc(-c4cccs4)n3C)n2)cc1 | inactive
COc1ccc2ccn(C)c2c1 | inactive
Cc1cccc(NC(=O)Nc2ccc(OCc3ccccc3)cc2)n1 | inactive
COc1cc(SC)ccc1C(=O)Nc1cc(C)ccn1 | 3160 nM (active)
Cc1c(C(=O)NNC(=O)c2ccncc2)oc2ccccc12 | inactive
CN(CC(=O)Nc1ccc(F)c(F)c1F)C(=O)C1CC(=O)N(C2CCCC2)C1 (stereo unspecified) | inactive
N#CC(=C1SC=CS1)c1nc(-c2ccccc2)cs1 | inactive
O=C(CSc1nc2ccccc2c(=O)n1CCCO)NC1CC1 | inactive
CCc1ccc(NC(=O)N2CCN(c3ccccc3)CC2)cc1 | inactive
Cc1ccc(NC(=O)CCCNC(=O)c2ccc(Cl)cc2)cc1S(=O)(=O)N1CCCCC1 | inactive
CCCC(=O)N1c2ccc(-c3csc(N)n3)cc2CC1C (stereo unspecified) | 2820 nM (active)
